Measured values taken from PubChem BioAssay AID1117319 (Southern Research Institute, 2015).
The campaign covered roughly 260,000 compounds. About 1,500 (0.58%) were called active. Inconclusive results (about 5%) are left out.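 Rule for the calls: active = inhibition above a set limit at one or more doses, reproduced on every date tested; inconclusive = results disagree between test dates, or hit never tested in dose response; inactive = the rest.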 The list is a sample of the results. Potency and affinity values are given separately.

What follows are molecules tested against Virion infectivity factor (Human immunodeficiency virus type 1 group M subtype B (isolate BH10)) + Virion infectivity factor (Human immunodeficiency virus type 1 group M subtype B (isolate BRU/LAI)) + Virion infectivity factor (Human immunodeficiency virus type 1 group M subtype B (isolate PCV12)) + Virion infectivity factor (Human immunodeficiency virus type 1 group M subtype B (isolate HXB2)) + DNA dC->dU-editing enzyme APOBEC-3G (Homo sapiens) (UniProt P69720+P69721+P69722+P69723+Q9HC16) (assay: HIV-1 Vif–A3G interaction blockers – biochemical, TR-FRET, GST-Vif 1-94, biotin-A3G peptide, dose response retest, primary screen (AID 1117319;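 note: Vif residues 1-94 fused to GST binding biotinylated APOBEC3G peptide 110-148; 0% = full assay without inhibitor and 100% = GST in place of GST-Vif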)). Settings: TR-FRET GST-Vif / biotin-A3G peptide binding; active compounds read high.

inhibition, inactive:
COc1ccc(CNC(=O)C(C)N(C)Cc2cccc(F)c2)cc1 (stereo not given) -5.46%, CCNc1ccc(C(=O)NN=C2CCCC2)cc1[N+](=O)[O-] 4.6%, Cc1ccc(C)c(NC(=O)CSc2nc3[nH]ncc3c(=O)[nH]2)c1 8.18%, COc1cc(OC)c(-c2noc(C(=O)OC(C)(C)C)c2C(=O)OC(C)(C)C)c(OC)c1 -1.31%, Cc1ccc(N2NC(=O)/C(=C\c3cc4c(cc3[N+](=O)[O-])OCO4)C2=O)cc1C 27.7%, COc1ccccc1N1C(=O)S/C(=C\c2ccc(C)s2)C1=O -7.12%, O=C(/C=C/c1ccc([N+](=O)[O-])s1)N1CCN(c2ccccc2)CC1 2.14%, O=C1N/C(=C/c2ccc(Br)s2)C(=O)N1c1ccccc1 -0.93%, COc1cccc(N2C(=O)/C(=C\c3cccs3)NC2=S)c1 7.97%, COc1ccccc1NC(=O)C(=O)N/N=C/c1ccc([N+](=O)[O-])s1 -6.16%, COc1cccc(/C=C2/C(=O)NN(c3ccccc3)C2=O)c1 0.84%, O=C1NC(=S)N/C1=C/c1cc2c(cc1[N+](=O)[O-])OCO2 -9.06%, CCOC(=O)C1=C(CC)Nc2ccccc2N=C1NC(=O)c1ccc(S(=O)(=O)N2CCOCC2)cc1 -4.07%, O=c1nc2n(c3ccc([N+](=O)[O-])cc13)CCCCC2 -7.12%, CCOC(=O)N1CCC(NC(=O)c2cc(S(=O)(=O)N3CCc4ccccc43)cn2C)CC1 -4.57%, CCOC(=O)C1=C(C)N(C[C@@H]2CC[C@@H](Cc3ccc(-c4ccccc4)cc3)O2)C(=O)NC1c1ccc(SCc2ccco2)c([N+](=O)[O-])c1 (stereo not given in full) 30.7%, Cc1nc2c(s1)sc1ccccc12 -4.72%, C=CC(=O)NC(C)(C)CCN1CCOCC1 0.07%, CCc1cccc(C)c1NC(=O)CO/N=C(\N)CC(=O)NC1CCCCC1 -0.04%, O=C1C=CC(=Nc2ccc3c(c2)C(=O)c2ccccc2-3)O1 -2.81%, O=[N+]([O-])c1ccccc1C=NNc1ccccc1 -8.57%, COc1ccc(CC(NC(C)=O)C(=O)NC2CCN(S(=O)(=O)c3ccccc3)CC2)c(OC)c1 (stereo not given) 3.28%, O=C(COC(=O)C12CC3CC(CC(Br)(C3)C1)C2)N1CCOCC1 4.7%, Cc1cc(=O)oc2cc(OCC(=O)N3CCCc4ccccc43)ccc12 -3.74%, COCCCNc1nc2nonc2nc1N1CCC(C(C)N2CCOCC2)CC1 (stereo not given) -10.9%, CN1CCN(C(=O)c2ccc3nc(-c4ccccc4)c(-c4ccccc4)nc3c2)CC1 5.63%, O=C(c1cccc(C(=O)N2CCN(c3ncccn3)CC2)c1)N1CCN(c2ncccn2)CC1 17.4%, O=C(c1ccco1)N1CCN(c2ncccn2)CC1 5.99%, CCN1CCN(C(=O)c2ccc3nc(-c4ccccc4)c(-c4ccccc4)nc3c2)CC1 -0.29%, O=C(COc1ccccc1)NC(Cc1c[nH]c2ccccc12)C(=O)O (stereo not given) 7.79%, c1ccc(-c2noc(CCC3CCCC3)n2)cc1 -1.6%, Cc1c(C(=O)N2CCCCCC2)oc2ccccc12 30.7%, Cc1cc(C)nc(NN=CC2=C(N3CCOCC3)/C(=C/c3ccc(Cl)cc3)CC2)n1 17.2%, Cc1cc(C)nc(N/N=C/c2ccc(Cl)cc2)n1 -3.39%, CN(C)CCNC(=O)c1ccc(CS(=O)(=O)c2c(Cl)cccc2Cl)o1 3.4%, COC(CNC(=O)c1ccc(CS(=O)(=O)c2c(Cl)cccc2Cl)o1)OC -0.54%, CC(=O)c1cccc(NC(=O)N2CCCC2C(=O)NC2CCCCC2)c1 (stereo not given) -4.16%, CCOc1ccc2nc(NC(=O)CSc3nc4c(c(=O)n(C)c(=O)n4C)n3C(C)C)sc2c1 18.8%, O=C(c1cccc(C(=O)N2CCN(c3ccccc3F)CC2)c1)N1CCN(c2ccccc2F)CC1 -8.59%, CCC(=O)c1ccc(N2CCN(C(=O)c3cccc(F)c3)CC2)c(F)c1 -9.86%, CCOC(=O)C1CCN(CC(O)COCc2ccc(Cl)cc2)CC1 (stereo not given) 8.82%, O=S(=O)(/C=C/c1ccccc1)N1CCN(c2cccc(Cl)c2)CC1 -3.95%, CS(=O)(=O)c1ccc2nc(NC(=O)c3ccco3)sc2c1 8.25%, O=C(Nc1nnc(-c2ccco2)s1)C1CC1 12.1%, O=C(Nc1ccc(F)cc1F)c1cc(-c2ccco2)on1 5.56%, O=C(Nc1nc(-c2cccs2)c(-c2ccccc2)s1)c1ccco1 2.82%, O=C(Nc1nnc(-c2ccco2)s1)C1CCCCC1 22.7%, Cc1ccc(C(=O)Nc2nc(-c3ccco3)c(-c3ccco3)s2)o1 23.7%, COc1ccc(C(=O)Nc2nnc(-c3ccco3)s2)cc1 -3.84%, O=C(NC(=S)Nc1nc2ccc(F)cc2s1)c1ccco1 9.98%, COc1ccc(CNC(=O)N[C@@H](CC(C)C)C(=O)O)cc1OC -2.37%, CCCc1cc(=O)[nH]c(SCC(=O)NCC2COc3ccccc3O2)n1 (stereo not given) -7.96%, COc1cnc(-c2ccccn2)[nH]c1=O 2.61%, O=C(Cn1nnc(-c2ccccc2F)n1)NCc1ccco1 10.4%, COc1ccc(CCNS(=O)(=O)c2ccc(OC)cc2)cc1 -5.66%, Cc1[nH]c2ccc(Br)cc2c(=O)c1CN1CCCCCC1 -12.9%, CC1CCCN(S(=O)(=O)Cc2ccc(Cl)cc2)C1 (stereo not given) 4.49%, COc1ccc(COc2ccsc2C(=O)Nc2ccc(Cl)cc2)cc1 -8.53%, [O-][n+]1cccc2cccc(O)c21 -10.3%, Cc1ccc2cccc(O)c2[n+]1[O-] 18.8%
